# From the supplement of paper PMC9023506
# Counter-ions that a name gives are not always drawn.
# System: Danio rerio larvae (5 dpf)
# Test: optomotor response to fast red moving lines, difference vs DMSO (percentage points (treated minus DMSO)); higher = more of the behaviour than the DMSO vehicle control
# Details: 10 µM; exposure time: 3 h pre-incubation + 3 h imaging
# Procedure: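 5-dpf wild-type zebrafish larvae were imaged in 96-well plates. They were treated with 190 Tocris FDA-approved drugs at 10 µM (1 µl/ml DMSO) for 3 h before and 3 h during imaging at 28.5 °C, 48 larvae per drug. Automated image analysis gave % time moving and optomotor responses. Values are drug group mean minus DMSO vehicle mean (n=844), in percentage points, for 10 behaviours.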
row,Structure (SMILES),optomotor response
1,COc1ccc(C(CN(C)C)C2(O)CCCCC2)cc1 (stereo unspecified) [Venlafaxine hydrochloride],7.81
2,CCN(C)C(=O)Oc1cccc([C@H](C)N(C)C)c1 [Rivastigmine tartrate],-8.58
3,O=c1[nH]c2ccccc2n1C1CCN(CCCC(c2ccc(F)cc2)c2ccc(F)cc2)CC1 [Pimozide],-34.3
4,N[C@@H]1C[C@H]1c1ccccc1 [Tranylcypromine hydrochloride],11.9
5,CC(C)C[C@H]1C(=O)N2CCC[C@H]2[C@]2(O)O[C@](NC(=O)[C@@H]3C=C4c5cccc6[nH]c(Br)c(c56)C[C@H]4N(C)C3)(C(C)C)C(=O)N12 [Bromocriptine mesylate],-41.6
6,CN1C[C@H](C(=O)N[C@]2(C)O[C@@]3(O)[C@@H]4CCCN4C(=O)[C@H](Cc4ccccc4)N3C2=O)C[C@@H]2c3cccc4[nH]cc(c34)C[C@H]21 [Dihydroergotamine mesylate],2.2
7,COc1cc2c(cc1OC)C1CC(=O)C(CC(C)C)CN1CC2 (stereo unspecified) [Tetrabenazine],-22.5
8,CC(O)(CS(=O)(=O)c1ccc(F)cc1)C(=O)Nc1ccc(C#N)c(C(F)(F)F)c1 (stereo unspecified) [Bicalutamide],-2.63
9,C=CCN1C[C@H](C(=O)N(CCCN(C)C)C(=O)NCC)C[C@@H]2c3cccc4[nH]cc(c34)C[C@H]21 [Cabergoline],-23.2
10,C=C1C[C@@H]2[C@H](CC[C@]3(C)C(=O)CC[C@@H]23)[C@@]2(C)C=CC(=O)C=C12 [Exemestane],5.64
11,CC[C@@H](C(N)=O)N1CCCC1=O [Levetiracetam],-4.73
